# Screening data (PubChem BioAssay)
# Shown are actives, neighbours in structure and some others; about 1.7% of the full set was active somewhere.
# LYPLA1 counter: counter-screen for PME1 inhibitors: inhibitors of human LYPLA1; O75608; recombinant LYPLA1, FP-Rh probe fluorescence polarization; AID 2174; 0.16% of 320,000 active; inhibition, % at 5.9 µM;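 active = inhibition above the mean of all tested compounds plus 3 SD, set per campaign, cut at about 14% in these data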;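 also: inhibitors block serine hydrolase probe labeling of LYPLA1 so polarization falls; 0% = enzyme with DMSO and 100% = wells lacking LYPLA1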
# Target sequence (O75608 whole entry, looked up): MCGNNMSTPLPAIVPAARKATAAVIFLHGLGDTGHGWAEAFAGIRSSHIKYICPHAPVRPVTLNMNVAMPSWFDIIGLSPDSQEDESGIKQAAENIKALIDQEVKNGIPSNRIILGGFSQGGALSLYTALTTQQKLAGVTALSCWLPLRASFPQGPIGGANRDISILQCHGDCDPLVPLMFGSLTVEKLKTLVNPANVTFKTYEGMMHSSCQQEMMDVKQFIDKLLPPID
# Hck Nef HTS: inhibitors of human Hck kinase activated by Nef; AID 463187; P08631; Recombinant Hck-YEEI plus Nef, Z-Lyte FRET kinase assay; inhibition, % at 20 µM; 0.68% of 220,000 active;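 active = Hck-Nef kinase inhibition above about 50%, limit read from the data; inactive = inhibition below that limit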;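 also: 0% = DMSO with Hck plus Nef and 100% = Hck alone without Nef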
# LYPLA2 inh: counter-screen for PME1 inhibitors: inhibitors of human LYPLA2; recombinant LYPLA2, FP-Rh probe fluorescence polarization; AID 2177; inhibition, % at 5.9 µM; 0.38% of 320,000 active;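 active = inhibition above the screen-wide mean plus 3 SD, limit set per campaign, cut at about 26% in these data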;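 also: 0% = LYPLA2 with DMSO and 100% = wells lacking LYPLA2 enzyme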
# Target sequence (O95372 whole entry, looked up): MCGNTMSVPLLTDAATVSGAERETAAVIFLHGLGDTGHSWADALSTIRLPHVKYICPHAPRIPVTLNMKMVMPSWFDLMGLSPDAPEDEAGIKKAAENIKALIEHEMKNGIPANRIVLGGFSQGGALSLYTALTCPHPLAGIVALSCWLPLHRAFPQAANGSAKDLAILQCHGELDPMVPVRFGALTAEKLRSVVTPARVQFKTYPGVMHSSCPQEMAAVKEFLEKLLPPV
# Rin1 Abl inh: inhibitors of human Rin1-Abl protein interaction | P00519+Q13671 | TR-FRET Rin1/Abl binding, biochemical | inhibition, % at 7.35 µM | 0.4% of 360,000 active; in the data active = inhibition above about 5%, passing the limit was not always enough
# p97 inhibitor: human p97 ATPase inhibition. recombinant p97 ATPase, Kinase-Glo ATP luminescence, 3 h. inhibition, % at 8 µM. 0.42% of 220,000 active; in the data active = inhibition above about 15%;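 also: 0% = DMSO vehicle and 100% = wells lacking enzyme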
# PREPL inhibitor: inhibitors of human prolyl oligopeptidase-like enzyme PREPL; Q4J6C6; recombinant PREPL, fluorescence polarization activity-based probe; inhibition, % at 5.96 µM; 0.68% of 320,000 active; in the data active = inhibition above about 43%;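 also: 0% = enzyme with DMSO and 100% = wells lacking enzyme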
# Hck-Nef confirm: confirmation of Hck-Nef kinase inhibitors; calls only at 10 µM; 28% of 1,300 active; Recombinant Hck-YEEI:Nef, Z-Lyte FRET kinase assay; shares compounds with Hck Nef HTS;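 active = average inhibition of at least 50%, with Z-scores no higher than 3 in both the phospho-tyrosine peptide and fluorescence counterscreens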
# An asterisk follows results filed as active; i = inactive; nt = no result given; + = active, no number.
SMILES,LYPLA1 counter,Hck Nef HTS,LYPLA2 inh,Rin1 Abl inh,p97 inhibitor,PREPL inhibitor,Hck-Nef confirm
COc1cc(C(=O)OCC(=O)N2CCCC2=O)cc(OC)c1C,nt,nt,nt,2,nt,22,nt
Cc1cccc2c(SCC(=O)NCC3CCCO3)nc(-c3ccc(F)cc3)nc12 (stereo not given),-2,88*,2,-1,4,5,i
CC(=O)Nc1sc(N/N=C/c2ccccc2)nc1-c1ccc(C)cc1,2,69*,12,-1,7,7,i
COc1ccc(C(=O)OC(C)C(=O)NC(C)CCc2ccccc2)c(OC)c1 (stereo not given),2,nt,3,4,nt,5,nt
O=C1C=C(N2CCN(c3ccccn3)CC2)C(=O)c2c(O)ccc(O)c21,nt,nt,nt,3,nt,nt,nt
CCC(=C(c1ccc(OC)cc1)c1ccc(OC)cc1)c1cn(CC(O)CN2CCN(C)CC2)c2ccccc12 (stereo not given),8,111*,4,1,1,41,i
CCc1ccc2c(c1)C(=O)C(=O)N2CC(=O)Nc1ccc(NC(=O)c2ccccn2)cc1,-33,77*,-53,-2,12,-12,+
Cc1cc(C)cc(NC(=O)C(c2ccccc2)N2CCN(CC(=O)NC3CC3)CC2)c1 (stereo not given),-5,nt,1,3,nt,1,nt
C(=N\Nc1ncnc2sc3c(c12)CCC3)/c1cccs1,-3,19,-4,-7,1,28,nt
CCOc1ccc(S(=O)(=O)N2CCCCC2)c(C)c1C,nt,83*,nt,2,-7,nt,i
O=C(CSc1nc2ncccc2[nH]1)Nc1ccccc1-c1ccccc1,0,nt,-1,-1,nt,-13,nt
O=C(c1cc2c(s1)CCCC2)n1cccn1,4,-14,19,-3,9,68*,nt
Cc1cccc(N2CCN(C(=S)Nc3ccc4nc(N5CCN(C)CC5)cc(C)c4c3)CC2)c1C,nt,20,nt,-2,0,nt,nt
CC(=O)Nc1ncnc2c1c(-c1ccc(Cl)cc1)nn2C(C)(C)C,0,+,1,2,-3,1,+
CCCCC[C@@H]1C=C(C(=O)O)[C@H](c2ccc(C)cc2)N1S(=O)(=O)c1ccc(C)cc1,nt,nt,nt,-4,nt,7,nt
O=C(c1ccc(Cl)c(S(=O)(=O)N2CCCCC2)c1)N1CCN(Cc2ccccc2)CC1,0,nt,7,4,nt,6,nt
CC1(c2nnc(-c3ccccc3)o2)CC(c2ccncc2)=NO1 (stereo not given),-2,24,-4,1,nt,4,nt
NS(=O)(=O)c1ccc(C(=O)Nc2ccc(-c3nc4cccnc4s3)cc2)cc1,-8,23,-17,-5,7,10,nt
CC(=O)OCC1=C(C(=O)O)N2C(=O)C(NC(=O)C(C)Cn3nc(C)c(Cl)c3C)C2SC1 (stereo not given),4,70*,5,-1,4,-3,i
CN(C)c1ccc(O)c2c1CC1CC3[C@@H](N(C)C)C(=O)C(C(N)=O)=C(O)[C@]3(O)C(=O)C1=C2O (stereo not given in full),3,-5,5,16*,10,10,nt
CN1CC(=O)N2Cc3[nH]c4ccccc4c3C[C@H]2C1=O,3,nt,4,0,nt,3,nt
O=C1OC(/C=C/c2ccccc2)=NC/1=C\c1cccnc1,-5,82*,-2,-3,1,4,+
COC(=O)c1c(NC(=O)COC(=O)c2ccc(NC(=O)CC#N)cc2)sc2c1CCCCC2,-16,113*,-31,0,-1,-6,+
CC(C)n1cnc2c(Nc3cccc(F)c3)nc(NCCO)nc21,0,97*,1,-2,nt,7,+
O=C(Oc1ccc2c(-c3ccccc3)cc(=O)oc2c1)c1cccs1,-6,4,-3,1,5,17,nt
SMILES,LYPLA1 counter,Hck Nef HTS,LYPLA2 inh,Rin1 Abl inh,p97 inhibitor,PREPL inhibitor,Hck-Nef confirm
Nc1nn2cc(-c3ccccc3)nc2c2ccccc12,1,50*,0,4,-17,16,+
CCc1nnc(NC(=O)CSCc2cc(=O)n3ccsc3n2)s1,-2,nt,-6,-1,nt,3,nt
COc1ccc(-c2[nH][nH]c(=O)c2NC(=O)c2ccccc2Br)cc1,nt,nt,nt,3,nt,nt,nt
O=S(=O)(O)c1cccc(N=Nc2c(O)ccc3ccccc23)c1,9,85*,-12,-8,-2,2,+
COc1cc(C)c(Cl)cc1S(=O)(=O)n1cnc(C)c1,2,0,10,-2,-7,13,nt
COc1ccc(C(=O)n2cc(C(=O)c3cc(C)ccc3O)cn2)cc1OC,-6,67*,-5,-2,4,-4,+
CN(C(=O)c1ccc(NC(=O)Cc2ccc(NC(=O)C3CCCN(C(=O)C4CCCCC4)C3)cc2)cc1)C1CCCC1 (stereo not given),nt,nt,nt,-6,nt,nt,nt
COc1cc(-c2cc(=O)c3c(O)c(OC)c(OC)cc3o2)cc(OC)c1O,-1,98*,5,1,nt,17,+
CC(/C=N/n1c(COc2ccccc2)n[nH]c1=S)=C\c1ccco1,0,50*,3,2,5,-11,i
CCc1cc(CNC(=O)c2ccc(OC3CCN(CCc4ccccc4)CC3)cc2)on1,1,nt,0,0,nt,-8,nt
Cc1ccc(S(=O)(=O)N2C[C@H]3[C@H]4C(=O)N(c5ccccc5)C(=O)[C@H]4C[C@H](OC(=O)Nc4c(C)noc4C)[C@@]3(O)C2)cc1,nt,nt,nt,-4,nt,nt,nt
COc1ccc(NC(=O)N(CCCN(C)C)Cc2cc3cc(OC)ccc3[nH]c2=O)cc1,0,4,2,-1,3,16,nt
CCC(=O)Nc1c(S(=O)(=O)c2ccccc2)c2nc3ccccc3nc2n1C(C)c1ccccc1 (stereo not given),-5,75*,-8,-2,1,8,nt
CN(C)Cc1c(O)ccc2occ(C(=O)c3ccccc3)c12,0,4,-2,-2,2,5,nt
O=C(O)c1ccccc1Nc1cccc(C(F)(F)F)c1,nt,-7,nt,0,15*,7,nt
NS(=O)(=O)c1ccc(N2CCOCC2)c(C(=O)NCc2ccc3c(c2)OCO3)c1,nt,nt,nt,5,nt,nt,nt
CCCCCCCCCCCCCCCCn1cc[n+](CC(C)=O)c1,nt,63*,nt,1,2,nt,i
CCOC(=O)N1CCN(C(=O)COC(=O)c2ccc(O)cc2O)CC1,-3,16,0,-1,-3,0,nt
COc1ccc(NC(=O)CSc2ccc3nnc(-c4cccnc4)n3n2)c(OC)c1,0,13,2,-5,2,45*,nt
CCOn1c(=O)c(-c2ccccc2)[n+]([O-])c2ccccc21,-1,nt,-4,1,nt,2,nt
Cc1occc1C(=O)NNC(=O)c1ccc(S(=O)(=O)N(C)C)cc1,-3,nt,-2,0,nt,7,nt
COc1ccc(-c2csc(NCCc3nc4cc(Cl)c(Cl)cc4n3CCCO)n2)cc1,-4,nt,-1,2,nt,35,nt
COc1ccccc1C(=O)Oc1ccc2c(c1)O/C(=C\c1ccncc1)C2=O,-2,76*,4,-3,6,-2,+
